Test results: PubChem BioAssay AID492956 (The Scripps Research Institute Molecular Screening Center, 2010)
The whole screen tested about 340,000 compounds, of which about 3,300 (0.97%) were called active.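 Rule for the calls: active = inhibition above the mean over all tested compounds plus 3 SD (cut at about 30% in these data); inactive = the rest.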 The full list was thinned out, with actives kept by preference.

target: Platelet-activating factor acetylhydrolase 2, cytoplasmic (Homo sapiens) (UniProt Q99487); experiment: inhibition of cytoplasmic PAF acetylhydrolase 2 – biochemical, fluorescence polarization, human, primary screen (AID 492956); conditions: recombinant PAFAH2, FP-rhodamine activity probe, at 3.39 µM, hits give high values;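 note: inhibitors block probe labeling of enzyme so polarization drops; 0% = enzyme with DMSO and 100% = wells lacking PAFAH2 protein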

Row | SMILES | inhibition
1 | Cc1cc(C(=O)NNC(=O)c2ccccc2O)c(C)o1 | 31.3% (active)
2 | Nc1nc(Br)c2ccccc2c1-c1ccc(F)cc1 | 0.32% (inactive)
3 | CCOC(=O)c1cccc(NC(=O)CCn2nnc3ccccc32)c1 | -12.2% (inactive)
4 | CCOc1ccc(/C=N/OCC(=O)NCc2cccs2)cc1 | 4.81% (inactive)
5 | Cc1cc(C(=O)COc2ccccc2Cl)c(C)n1C1CC1 | 0.58% (inactive)
6 | O=C(Nc1cccc(S(=O)(=O)NC2=NCCC2)c1)c1ccc(F)cc1F | -3.56% (inactive)
7 | CC1=C(C(=O)OC2CCCCC2)C(c2ccccc2F)NC(=O)N1 (configuration not stated) | -4.88% (inactive)
8 | O=C(COC(=O)c1ccc(Br)o1)NC12CC3CC(CC(C3)C1)C2 | 26.2% (inactive)
9 | COc1ccc(/C=C/C(=O)OCC(=O)Nc2cccc(Oc3ccccc3)c2)c(OC)c1 | 44.5% (active)
10 | CSc1ncc(C(=O)NCCCc2ccccc2)c(C)n1 | -6.77% (inactive)
11 | CCCCN(C(=O)/C=C/c1ccco1)c1c(N)n(CC(C)C)c(=O)[nH]c1=O | -7.37% (inactive)
12 | O=S(=O)(O)c1cc2onnc2c2ccccc12 | 18.2% (inactive)
13 | O=C(OCc1ccccc1F)c1ccc2c(c1)OCCO2 | 14.7% (inactive)
14 | COc1cccc(N(C(=O)c2snc(C(N)=O)c2N)C(C(=O)NCC2CCCO2)c2c[nH]c3ccccc23)c1 (configuration not stated) | -0.32% (inactive)
15 | Cc1ccc(Cl)cc1NC(=O)COC(=O)CC(C)(C)C | 6.71% (inactive)
16 | COc1ccccc1Nc1nc(N)nc(CSC(=S)N2CCOCC2)n1 | 30.8% (active)
17 | OCC[C@H]1C[C@H](O)[C@@H](O)[C@]2(Cc3ccccc3CO2)O1 | 8.82% (inactive)
18 | Cc1c(C)c2c(OCC(=O)NCCCO)cc3c(c2oc1=O)CCC(C)(C)O3 | 72.5% (active)
19 | CCC(C)c1ccc(NC(=O)COC(=O)C2CCCC2)cc1 (configuration not stated) | 46.3% (active)
20 | CCOC(=O)C1CCCCN1Cc1ccc(OC)c(OC)c1OC (configuration not stated) | -0.46% (inactive)
21 | O=C(CNC(=O)c1ccc(Cl)cc1Cl)NCC(=O)Nc1ccccc1N1CCOCC1 | 7.59% (inactive)
22 | Cc1ccc(/C=N/NC(=O)Cn2ccc(C(F)(F)F)n2)o1 | -1.08% (inactive)
23 | O=C(NCc1ccccc1Cl)C1CCCO1 (configuration not stated) | 6.52% (inactive)
24 | Cc1cc(C(=O)NCCc2ccc(Cl)cc2)c(C)o1 | 4.91% (inactive)
25 | C=CCOc1ccc(/C=C/C(=O)OCC(=O)NC2CCCCCC2)cc1 | 77% (active)

Row | SMILES | inhibition
26 | O=C(c1cccnc1)N(Cc1ccccc1)C(=O)c1cccnc1 | 3.92% (inactive)
27 | O=C(Nc1ccc(Cl)cc1)C1c2cccc[n+]2CC(=O)N1Cc1ccc2c(c1)OCO2 (configuration not stated) | 43.6% (active)
28 | Cc1cc(C)c2nc(NC(=O)C3CCCO3)sc2c1 (configuration not stated) | -3.31% (inactive)
29 | CCCCN1Cc2c(nc3cc(-c4ccccc4)[nH]n3c2=O)C1=O | 40.2% (active)
30 | O=C1NCC(Nc2ccccc2)C(=O)N1 (configuration not stated) | 7.66% (inactive)
31 | O=c1c2c(nc3cc(-c4cccc(Cl)c4)[nH]n13)CCCC2 | 2.97% (inactive)
32 | CC(NC(=O)CN1CCN(Cc2ccc(Cl)cc2)C1=O)c1ccc2c(c1)OCCO2 (configuration not stated) | 1.47% (inactive)
33 | Cc1onc(C(=O)NCc2ccc(F)cc2)c1[N+](=O)[O-] | -3.19% (inactive)
34 | COc1ccc(C2=NN(c3ccccc3)C(c3cccs3)C2)cc1 (configuration not stated) | 6.25% (inactive)
35 | O=C(COc1ccc(S(=O)(=O)N2CCCCC2)cc1)NCc1ccccn1 | 9.09% (inactive)
36 | CC(C)(C)NC(=O)c1cccc(NC(=O)Cc2ccc(Br)cc2)c1 | -0.14% (inactive)
37 | CCCN(CC(=O)Nc1ccccc1C)C(=O)c1ccc2[nH]c3c(c2c1)CC(C)CC3 (configuration not stated) | 8.67% (inactive)
38 | COC(=O)CNc1nc(Cl)nc(N2CCC(C)CC2)n1 | -3.76% (inactive)
39 | Cn1c(NN)nc2sc3c(c2c1=O)CCC3 | 4.91% (inactive)
40 | CN1CCC(OC(=O)COc2ccc(Cl)cc2Cl)CC1 | -2.95% (inactive)
41 | CCc1cc(CNC(=O)CC2C(=O)NCCN2Cc2ccccc2C(F)(F)F)on1 (configuration not stated) | -1.63% (inactive)
42 | O=C(NCCC(=O)N1O[C@@H]2C=C[C@H]1C2)OCC1c2ccccc2-c2ccccc21 | 2.94% (inactive)
43 | O=c1oc2ccccc2c(NC2CCCCC2)c1NS(=O)(=O)c1ccc(Cl)cc1 | 5.54% (inactive)
44 | CCOC(=O)C1CCN(c2c(Nc3cc(C)cc(C)c3)c(=O)c2=O)CC1 | 7.85% (inactive)
45 | Cc1cccc(C2C3=C(CCCC3=O)N=C3c4ccccc4C(=O)C32)c1 (configuration not stated) | 9.45% (inactive)
46 | COc1ccc(-c2nnc(SCC(=O)Nc3cccnc3Cl)n2C)cc1 | 0.74% (inactive)
47 | OC(CN1C2=NCCCN2c2ccccc21)c1ccc(Br)cc1 (configuration not stated) | 9.07% (inactive)
48 | NC(=O)C1CCN(C(=O)c2ccc3c(=O)n(Cc4cccc(Br)c4)c(=S)[nH]c3c2)CC1 | 1.48% (inactive)
49 | O=C(O)c1ccc(NS(=O)(=O)c2ccc3c(c2)C(=O)c2cc(S(=O)(=O)Nc4ccc(C(=O)O)cc4)ccc2-3)cc1 | 4.82% (inactive)
50 | COc1ccc(S(=O)(=O)N2CCOCC2)cc1NC(=O)Cc1coc2cc(C)ccc12 | 39.9% (active)

Row | SMILES | inhibition
51 | Cc1cc(C(=O)OCC(=O)Nc2ccc(F)c(F)c2)c(C)o1 | 81.8% (active)
52 | CCN(CC)CCCN1C(=O)C(=O)/C(=C(/O)c2c(C)nc3ccccn23)C1c1ccc(C)o1 (configuration not stated) | -8% (inactive)
53 | COc1ccc(S(=O)(=O)N2CN(CCc3ccc(OC)c(OC)c3)c3nc4ccccc4nc32)cc1 | 8.38% (inactive)
54 | C=CCn1c(=S)[nH]c2scc(-c3ccco3)c2c1=O | 38.7% (active)
55 | COc1cccc(/C=N/Nc2ccc(S(=O)(=O)Nc3ccccc3C(=O)O)cc2[N+](=O)[O-])c1O | 27.3% (inactive)
56 | CN(C)[C@@H]1C(=O)C(C(N)=O)=C(O)[C@@]2(O)C(=O)C3=C(O)c4c(O)ccc(Cl)c4[C@@H](O)[C@H]3C[C@@H]12 | 1.11% (inactive)
57 | Cc1cc(C(=O)COC(=O)C2CC2)c(C)n1-c1ccc(F)cc1 | 44.5% (active)
58 | O=[N+]([O-])c1cccc(/C([O-])=C(/C(=S)Nc2ccccc2F)[n+]2ccccc2)c1 | -4.94% (inactive)
59 | CCN(CC)c1ccc(NC(=O)CCc2nnc3ccc(N4CCCCC4)nn23)c(C)c1 | 1.19% (inactive)
60 | O=C(COC(=O)c1n[nH]c2ccccc12)Nc1ccccc1Br | 47.3% (active)
61 | NS(=O)(=O)c1ccc(NS(=O)(=O)/C=C/c2ccccc2)cc1 | 4.92% (inactive)
62 | COc1ccccc1OCCCC(=O)Nc1ccc2c(c1)OCCO2 | -0.62% (inactive)
63 | O=C(COC(=O)C12CC3CC(CC(O)(C3)C1)C2)NC12CC3CC(CC(C3)C1)C2 | 75.8% (active)
64 | O=C(NCc1ccccc1Cl)c1csc2c1CCCCC2 | 3.83% (inactive)
65 | NC(=O)CSC1=Nc2ccccc2C2=NC(CCC(=O)NCc3ccc(F)cc3)C(=O)N12 (configuration not stated) | 1.37% (inactive)
66 | CC1CN(C(=O)c2ccc([N+](=O)[O-])s2)CC(C)O1 (configuration not stated) | 5.08% (inactive)
67 | CCCCn1ccnc1C(=O)c1cccc(S(=O)(=O)N2c3ccccc3CC2C)c1 (configuration not stated) | 0.31% (inactive)
68 | Oc1oc(-c2ccccc2Br)nc1/C=N/c1ccccn1 | 68% (active)
69 | Clc1c(OCCCn2ccnc2)ccc2ccccc12 | 0.49% (inactive)
70 | CC(=O)Nc1ccc(S(=O)(=O)NCC2CCC(C(=O)NCCc3ccccc3)CC2)cc1 (configuration not stated) | 6.72% (inactive)
71 | O=C(Cn1nnc2ccccc2c1=O)NCc1ccc(Cl)cc1 | 4.44% (inactive)
72 | Cc1ccc(/C=C/C(=O)O)cc1S(=O)(=O)N1CCC(Cc2ccccc2)CC1 | 2.39% (inactive)
73 | COc1ccc(S(=O)(=O)N2CCOCC2)cc1NC(=O)Cc1c(F)cccc1Cl | 43.5% (active)
74 | Cc1ccc(S(=O)(=O)NCC(=O)N2CCOCCOCCOCCOCC2)cc1 | -0.46% (inactive)
75 | CN(C)C(CNC(=O)CCCOc1ccccc1)c1ccco1 (configuration not stated) | 1.39% (inactive)

Row | SMILES | inhibition
76 | COc1ccccc1NC(=O)COC(=O)c1ccccc1SCC(=O)N1CCCC1 | 16.2% (inactive)
77 | CN1C(=O)/C(=C/C=C2\SCCN2C)OC1=S | -4.81% (inactive)
78 | CSc1nc(-c2ccco2)nn1C(=O)c1ccccc1Cl | 0.54% (inactive)
79 | COc1ccc(OC)c(-c2csc(-c3cccs3)n2)c1 | 5.06% (inactive)
80 | CCOC(=O)c1oc2c(CN3CCN(CCO)CC3)c(O)c(CC)cc2c(=O)c1-c1nc2ccccc2s1 | -4.68% (inactive)
81 | O=C(COC(=O)c1ccco1)Nc1ccc(Cl)cn1 | 45.5% (active)
82 | Cc1cccc(/C(N)=N/OC(=O)c2ccccc2Cl)c1 | -5.1% (inactive)
83 | Cc1cnc(C(=O)OCC(=O)Nc2ccc(Cl)cc2Cl)cn1 | -10.2% (inactive)
84 | O=C(COC(=O)/C(=C/c1cccs1)c1cccs1)NCc1ccccc1Cl | 9.84% (inactive)
85 | N#Cc1ccccc1Sc1ccccc1C(=O)OCC(=O)NC1CCCCC1 | 31% (active)
86 | Cc1ccc(S(=O)(=O)N(C)C)cc1NC(=O)/C=C/c1cccs1 | 5.59% (inactive)
87 | CCN(C(=O)COC(=O)c1cc(NS(=O)(=O)c2ccc(Cl)c([N+](=O)[O-])c2)ccc1O)C1CCCCC1 | 14.6% (inactive)
88 | Nc1nnnn1/N=C/c1cc([N+](=O)[O-])ccc1O | -12.5% (inactive)
89 | O=C(c1c(F)cccc1F)N1CCN(c2ncc(Br)cn2)CC1 | 9.7% (inactive)
90 | COc1ccc(S(=O)(=O)N2CCCCCC2)cc1NC(=O)Cc1ccc(OC)c(OC)c1 | 14.1% (inactive)
91 | CC1(C)C2CC=C(/C=N/NC(=O)C3CC3)C1C2 (configuration not stated) | -2.63% (inactive)
92 | Cc1ccc(-c2nc3c(cnn3-c3ccccc3)c(=O)o2)cc1 | 59.4% (active)
93 | O=c1[nH]c(/C=C/c2cccc(Br)c2)nc2ccccc12 | 6.48% (inactive)
94 | COc1cc(C(C)=O)ccc1OC(=O)CN1C(=O)c2ccccc2C1=O | 1.95% (inactive)
95 | CC(C)CNC(=O)COC(=O)c1ccccc1OCC(=O)Nc1ccc(Br)cc1 | -2.18% (inactive)
96 | O=[N+]([O-])c1cc(Cl)cc(/C=N/NC(=S)Nc2cc(S(=O)(=O)N3CCOCC3)ccc2Cl)c1O | 85.2% (active)
97 | COc1ccc(C(=O)n2nc(-c3ccc(Cl)cc3)nc2N)cc1OC | 3.15% (inactive)
